{
  "source": "PubChem BioAssay (EPA / NIEHS)",
  "note": "Records with an inconclusive call do not appear. Some structures have more than one record in an assay (separate samples or runs), and their calls can disagree. The source made the active and inactive calls. The calls were made as follows: active = hit-call score of the fitted dose curve at least 0.9, where 1 is the maximum; inconclusive = response in the unintended direction; inactive = score below 0.9.",
  "data": [
    {"molecular_target": "human Peroxisome Proliferator-activated Receptor alpha (PPARa), PPARA (gene 5465) (UniProt Q07869)", "sequence (Q07869 whole entry, looked up)": "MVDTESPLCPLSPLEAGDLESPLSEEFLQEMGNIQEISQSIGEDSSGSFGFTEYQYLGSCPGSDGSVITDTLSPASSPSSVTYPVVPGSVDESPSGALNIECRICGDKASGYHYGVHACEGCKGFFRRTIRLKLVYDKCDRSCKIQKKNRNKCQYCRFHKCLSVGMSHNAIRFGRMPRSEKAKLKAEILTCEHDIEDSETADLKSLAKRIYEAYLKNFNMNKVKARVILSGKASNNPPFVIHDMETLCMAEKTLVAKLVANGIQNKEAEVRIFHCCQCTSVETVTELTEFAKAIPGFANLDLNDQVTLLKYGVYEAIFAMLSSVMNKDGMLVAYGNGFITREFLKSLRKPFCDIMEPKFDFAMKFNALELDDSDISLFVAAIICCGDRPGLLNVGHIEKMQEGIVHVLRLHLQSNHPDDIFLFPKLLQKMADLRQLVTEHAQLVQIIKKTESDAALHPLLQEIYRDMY", "assay": "NVS_NR_hPPARa: NovaScreen (NVS) Nuclear Receptor Binding Assay for human Peroxisome Proliferator-activated Receptor alpha (PPARa) (AID 2283359);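 also: activity means loss of TR-FRET signal versus DMSO baseline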", "protocol": "NVS_NR_hPPARa is a biochemical, single-readout assay that uses extracted gene-proteins in a cell-free assay. Measurements were taken 1 hour after chemical dosing in a 384-well plate.NVS_NR_hPPARa is one of one assay component(s) measured or calculated from the NVS_NR_hPPARa assay. It is designed to make measurements of fluorescent resonance energy transfer, a form of binding reporter, as detected with fluorescent resonance energy transfer signals by Time-Resolved Fluorescence Resonance Energy Transfer (TR-FRET) technology.Data from the assay component NVS_NR_hPPARa was analyzed into 1 assay endpoint. This assay endpoint, NVS_NR_hPPARa, was analyzed in the positive analysis fitting direction relative to DMSO as the negative control and baseline of activity. Using a type of binding reporter, loss-of-signal activity can be used to understand changes in the binding as they relate to the gene PPARA. Furthermore, this assay endpoint can be referred to as a primary readout, because the performed assay has only produced 1 assay endpoint. To generalize the intended target to other relatable targets, this assay endpoint is annotated to the nuclear receptor intended target family, where the subfamily is non-steroidal.\nBinding assays used specific radioligands (tritiated, iodinated) with non-radioactive competitive displacement ligands in agonist or antagonist protocols (as indicated) and various reference compounds and inhibitors to titrate specific binding to receptors and transporters. Most enzyme assays (CYPs, kinases, phosphatases, proteases, HDACs) used recombinant protein and specific substrates (fluorescence mostly, some colorimetric and radioactive) and inhibitors, followed by a biochemical separation of substrate and product. All assays for the biochemical HTS were initially run in duplicate at a single concentration (10 uM for CYP450 assays and 25 uM for all others). […] Each assay was run with positive and negative controls, and concurrent controls on every plate. The follow-up (secondary) screen tested active chemical-pairs in concentration series, as well as a few additional assays not tested in the primary screen, some selected negative inactives, and several cases re-run in the concentration series for confirmatory purposes.", "values": [
      {"smiles": "OC1CCC(C2CCCCC2)CC1", "note": "(stereo unspecified)", "outcome": "inactive"},
      {"smiles": "Cc1cc(C)c(O)c(C)c1", "outcome": "inactive"},
      {"smiles": "CCCOC(=O)c1ccc(O)cc1", "outcome": "inactive"},
      {"smiles": "O=C(O)Cc1cc(I)c(Oc2cc(I)c(O)c(I)c2)c(I)c1", "outcome": "inactive"},
      {"smiles": "CC(C)(C)c1cc(C(C)(C)C)c(O)c(C(C)(C)C)c1", "outcome": "inactive"},
      {"smiles": "CCc1ccc(CCOc2ccc(CC3SC(=O)NC3=O)cc2)nc1", "note": "(stereo unspecified)", "outcome": "inactive"},
      {"smiles": "CCOC(=O)CC(O)(CC(=O)OCC)C(=O)OCC", "outcome": "inactive"},
      {"smiles": "CCC(=C(c1ccc(O)cc1)c1ccc(OCCN(C)C)cc1)c1ccccc1", "outcome": "inactive"},
      {"smiles": "CC1=C(/C=C/C(C)=C/C=C/C(C)=C/C(=O)O)C(C)(C)CCC1", "outcome": "inactive"},
      {"smiles": "CC[C@H](c1ccc(O)cc1)[C@@H](CC)c1ccc(O)cc1", "outcome": "inactive"},
      {"smiles": "CC(C)(C)c1ccc(O)c(C(C)(C)C)c1", "outcome": "inactive"},
      {"smiles": "NC(=O)N1C(=O)C(C(=O)c2cc(Cl)cs2)c2cc(F)c(Cl)cc21", "note": "(stereo unspecified)", "outcome": "inactive"},
      {"smiles": "CCCCCCCC(=O)O", "AC50": "4.38 µM (active)"},
      {"smiles": "CCCCCCCCOC(=O)CCCCCCCCC(=O)OCCCCCCCC", "outcome": "inactive"},
      {"smiles": "CC#C[C@]1(O)CC[C@H]2[C@@H]3CCC4=CC(=O)CCC4=C3[C@@H](c3ccc(N(C)C)cc3)C[C@@]21C", "outcome": "inactive", "AC50": "41.9 µM (active)"}
    ]}
  ]
}
